# The supplement of paper PMC10338343
# ± gives the standard deviation.
# Test system: MILI (PIWIL2) piRISC loaded with L1MC piRNA (26 nt)
# Test: pre-steady-state target cleavage rate (min^-1); guide: L1MC piRNA 5'p-UAACUAAAUACUAUGCAAGCUGUAGG; MIWI and MILI are mouse PIWI proteins and EfPiwi is from a freshwater sponge; tags in brackets are library labels; higher = faster piRNA-guided slicing of the target
# Conditions: auxiliary factor: 500 nM mouse GTSF1
# Procedure, shortened: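 Cleave-'n-Seq: a transcribed, DNA-blocked target RNA library (0.1 nM) was mixed with 1 nM active affinity-purified piRISC carrying one synthetic guide, with or without 500 nM GTSF1 partner protein, in HEPES–potassium acetate buffer at 33 °C for 0–8 or 0–960 min. Uncleaved targets were sequenced and normalised to depth and to weakly complementary targets. Three trials were pooled, and k3 was capped at 0.0001 min^-1. The pre-steady-state cleavage rate came from a burst-and-steady-state fit.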
row,Sequence,pre-steady-state target cleavage rate
1,UCCUGGAACAGCUUGCAUAGUAUAUACUUA,0.0233 ± 0.01
2,UCCUGGAUCAGCUUGCAUACUAUUUAGAAA,0.0141 ± 0.0069
3,UCCUGGAUCAGCUUGCAUAGUUUUUACUUA,0.00933 ± 0.0038
4,UCCUGGAUGUCCUUGCAUAGUAUAAUCAAA [g8:g19:cont:t1A],0.00606 ± 0.0037
5,UCCUGGAACAGCUUGCAUAGUAUUAUCAAA,0.0521 ± 0.017
6,UCCUGGAUGUCGAUGGAUAGUAUUUUGUUA,0.00767 ± 0.0043
7,UCCUGGUAGUCCUUGCAUAGUAUUUAGAAA,0.0521 ± 0.017
8,UCCUGCUACACGAUGCAUAGUAUUUAGAAA,0.183 ± 0.042
9,UCCUGGAUGUCGAUGCAUAGUAUUUCAGUUA,0.108 ± 0.025
10,UCCUCCUACAGCUUGCUAUGUAUUUUCAAA,0.006 ± 0.0037
11,UCCUGGAUGUCCUUGCAUAGUAUAUAGUAA,0.0276 ± 0.01
12,UCCUGCUACACGUUGCAUAGUAUUUAGAAA,0.0396 ± 0.013
13,UCCUGGUACAGGUUGCAUAGUAUUUAGAAA,0.043 ± 0.013
14,UCCUGGAUGUCCUAGGAUAGUAUUUAGUUA,0.0104 ± 0.0042
15,UCCUGGAACACCUUGCAUAGUAUUUACUUA,0.0546 ± 0.018
16,UCCUGGUACAGCUAGCAUAGUAUUUAGAUA,0.0905 ± 0.022
17,UCCUGCUACAGCUUGCAUAGAAUUUACUUA,0.107 ± 0.031
18,UCCUGGAUCAGCUUGCAUAGAAUAUAGUUA,0.042 ± 0.012

row,Sequence,pre-steady-state target cleavage rate
1,UCCUGGAUGUCGUUGCAUAGUAUUUAGGUUA,0.152 ± 0.033
2,UCCUCCUACAGCUACGAUAGUAUUUAGUAA,0.174 ± 0.024
3,UCCUGGAUGUCGUUGCAUAGUAUUAUGUUA,0.156 ± 0.045
4,UCCUGGUACAGCUUGCUUAGUAUUUUGUUA,0.0736 ± 0.021
5,UCCUGGAUGUCCAACCAUAGUAUUUAGUUA,0.00412 ± 0.004
6,UCCUGGAACAGCAACCAUAGUAUUUAGAAA,0.018 ± 0.0072
7,UCCUCCUACAGCUUGCUAUGUAUUUAGAAA,0.00902 ± 0.0042
8,UCCUCCUACACGAUGCAUAGUAUUUACAAA,0.122 ± 0.021
9,UCCUCCUACAGCUUGCAUAGAUAUUAGUAA,0.015 ± 0.007
10,UCCUGGAUCAGCUUGCAUAGUAAUUUCAAA,0.042 ± 0.016
11,UCCUGGAUCAGGAUGCAUAGUAUUUAGAAA,0.0525 ± 0.011
12,UCCUGGAUGUCCUUGCUUAGUAUUUAGAUA,0.0358 ± 0.0092
13,UCCUGGAACAGCUUGCAUUGAAUUUAGUUA,0.0179 ± 0.006
14,UCCUGGUACAGCUUGGUAAGUAUUUAGAAA,0.0185 ± 0.0092
15,UCCUGGAUGUGCUUGCAUUGUAUUUUGUUA,0.0555 ± 0.015
16,UCCUGGAUGUCGAUGCAUAGUAAUUUGUUA,0.00959 ± 0.0053
17,UCCUGGAUGUCGAUGUCAUAGUAUUUAGUUA,0.0067 ± 0.0037
18,UCCUGCUACAGGUUCCAUAGUAUUUAGUUA,0.00943 ± 0.0066
